Test results taken from PubChem BioAssay AID1159580 (chemical genetic matrix, 2015).
The campaign covered roughly 5,500 compounds. About 2,000 (36%) were called active. Another 18% or so got no clear call; they are omitted. Rule as the data show it: active = normalized growth mostly below about 0.91 (no sharp cut-off); inconclusive = no clear call, values can overlap the other calls; inactive = mostly above about 0.92. The list shows a part of the results.

Experiment: chemical genetic growth profiling, strain panel (AID 1159580);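 also: tested at 20 µM; growth read once vehicle control cultures reached saturation at 30 °C; 1 = growth at the plate median or of vehicle wells; lower values mean less growth of the strain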
Conditions: growth OD

Measured: normalized growth

Cc1cccc(Nc2ccccc2C(=O)O)c1C
active: S. cerevisiae deletion strains, locus YKL009W, strain mrt4, stronger effect = lower value 0.874 | S. cerevisiae deletion strains, locus YKL190W, strain CNB1, stronger effect = lower value 0.908 | S. cerevisiae deletion strains, locus YKR001C, strain vps1, stronger effect = lower value 0.676 | S. cerevisiae deletion strains, locus YKR026C, strain gcn3, stronger effect = lower value 0.877 | S. cerevisiae deletion strains, locus YKR091W, strain srl3, stronger effect = lower value 0.909 | S. cerevisiae deletion strains, locus YLL041C, strain sdh2, stronger effect = lower value 0.901 | S. cerevisiae deletion strains, locus YLR039C, strain RIC1, stronger effect = lower value 0.597 | S. cerevisiae deletion strains, locus YLR102C, strain apc9, stronger effect = lower value 0.876 | S. cerevisiae deletion strains, locus YLR262C, strain YPT6 (second series), stronger effect = lower value 0.749 | S. cerevisiae deletion strains, locus YLR268W, strain sec22, stronger effect = lower value 0.869 | S. cerevisiae deletion strains, locus YLR330W, strain CHS5, stronger effect = lower value 0.87 | S. cerevisiae deletion strains, locus YLR342W, strain FKS1 (second series), stronger effect = lower value 0.756 | S. cerevisiae deletion strains, locus YLR342W, strain FKS1, stronger effect = lower value 0.897 | S. cerevisiae deletion strains, locus YLR371W, strain rom2, stronger effect = lower value 0.858 | S. cerevisiae deletion strains, locus YLR384C, strain iki3, stronger effect = lower value 0.894 | S. cerevisiae deletion strains, locus YLR418C, strain cdc73, stronger effect = lower value 0.775 | S. cerevisiae deletion strains, locus YML016C, strain PPZ1, stronger effect = lower value 0.886 | S. cerevisiae deletion strains, locus YML032C, strain rad52, stronger effect = lower value 0.891 | S. cerevisiae deletion strains, locus YML124C, strain tub3, stronger effect = lower value 0.843 | S. cerevisiae deletion strains, locus YMR078C, strain ctf18, stronger effect = lower value 0.838 | S. cerevisiae deletion strains, locus YMR129W, stronger effect = lower value 0.908 | S. cerevisiae deletion strains, locus YMR223W, strain ubp8, stronger effect = lower value 0.869 | S. cerevisiae deletion strains, locus YMR231W, strain pep5, stronger effect = lower value 0.9 | S. cerevisiae deletion strains, locus YNL071W, strain lat1, stronger effect = lower value 0.897 | S. cerevisiae deletion strains, locus YNL183C, strain NPR1, stronger effect = lower value 0.805 | S. cerevisiae deletion strains, locus YNL298W, strain CLA4, stronger effect = lower value 0.844 | S. cerevisiae deletion strains, locus YNL307C, strain MCK1, stronger effect = lower value 0.626 | S. cerevisiae deletion strains, locus YNL322C, strain KRE1 (second series), stronger effect = lower value 0.898 | S. cerevisiae deletion strains, locus YNL322C, strain KRE1, stronger effect = lower value 0.912 | S. cerevisiae deletion strains, locus YNR049C, strain mso1, stronger effect = lower value 0.912 | S. cerevisiae deletion strains, locus YNR052C, strain pop2, stronger effect = lower value 0.878 | S. cerevisiae deletion strains, locus YOL147C, strain pex11, stronger effect = lower value 0.87 | S. cerevisiae deletion strains, locus YOR069W, strain VPS5, stronger effect = lower value 0.893 | S. cerevisiae deletion strains, locus YOR144C, strain elg1, stronger effect = lower value 0.86 | S. cerevisiae deletion strains, locus YOR184W, strain ser1, stronger effect = lower value 0.724 | S. cerevisiae deletion strains, locus YOR265W, strain rbl2, stronger effect = lower value 0.908 | S. cerevisiae deletion strains, locus YOR316C, strain cot1, stronger effect = lower value 0.874 | S. cerevisiae deletion strains, locus YPL051W, strain arl3, stronger effect = lower value 0.906 | S. cerevisiae deletion strains, locus YPL240C, strain hsp82, stronger effect = lower value 0.915 | S. cerevisiae deletion strains, locus YPL241C, strain CIN2, stronger effect = lower value 0.902 | S. cerevisiae deletion strains, locus YPR119W, strain clb2, stronger effect = lower value 0.856 | S. cerevisiae deletion strains, locus YPR163C, strain tif3, stronger effect = lower value 0.893 | S. cerevisiae deletion strains, locus YPR167C, strain met16, stronger effect = lower value 0.87
inactive: S. cerevisiae deletion strains, locus YJR075W, strain HOC1, stronger effect = lower value 0.937 | S. cerevisiae deletion strains, locus YKL068W, stronger effect = lower value 0.985 | S. cerevisiae deletion strains, locus YKL085W, strain MDH1 (second series), stronger effect = lower value 0.972 | S. cerevisiae deletion strains, locus YKL085W, strain MDH1, stronger effect = lower value 0.972 | S. cerevisiae deletion strains, locus YKL160W, strain elf1, stronger effect = lower value 0.921 | S. cerevisiae deletion strains, locus YLL001W, strain dnm1, stronger effect = lower value 0.914 | S. cerevisiae deletion strains, locus YLL026W, stronger effect = lower value 0.952 | S. cerevisiae deletion strains, locus YLR027C, strain aat2, stronger effect = lower value 0.936 | S. cerevisiae deletion strains, locus YLR058C, strain SHM2, stronger effect = lower value 0.906 | S. cerevisiae deletion strains, locus YLR113W, strain HOG1, stronger effect = lower value 0.903 | S. cerevisiae deletion strains, locus YLR221C, strain rsa3, stronger effect = lower value 0.925 | S. cerevisiae deletion strains, locus YLR258W, strain gsy2, stronger effect = lower value 0.924 | S. cerevisiae deletion strains, locus YLR262C, strain YPT6, stronger effect = lower value 0.683 | S. cerevisiae deletion strains, locus YLR320W, strain mms22, stronger effect = lower value 0.894 | S. cerevisiae deletion strains, locus YLR357W, strain rsc2, stronger effect = lower value 0.979 | S. cerevisiae deletion strains, locus YLR370C, strain arc18, stronger effect = lower value 0.913 | S. cerevisiae deletion strains, locus YML120C, strain ndi1, stronger effect = lower value 0.922 | S. cerevisiae deletion strains, locus YMR058W, strain fet3, stronger effect = lower value 0.918 | S. cerevisiae deletion strains, locus YMR125W, strain sto1, stronger effect = lower value 0.955 | S. cerevisiae deletion strains, locus YMR205C, strain PFK2, stronger effect = lower value 0.919 | S. cerevisiae deletion strains, locus YMR263W, strain SAP30, stronger effect = lower value 0.891 | S. cerevisiae deletion strains, locus YMR307W, strain GAS1, stronger effect = lower value 0.672 | S. cerevisiae deletion strains, locus YNL067W, strain RPL9B, stronger effect = lower value 0.926 | S. cerevisiae deletion strains, locus YNL128W, strain TEP1, stronger effect = lower value 0.988 | S. cerevisiae deletion strains, locus YNL153C, strain GIM3, stronger effect = lower value 0.933 | S. cerevisiae deletion strains, locus YNL209W, strain ssb2, stronger effect = lower value 0.939 | S. cerevisiae deletion strains, locus YNL233W, strain BNI4, stronger effect = lower value 0.927 | S. cerevisiae deletion strains, locus YNL248C, strain rpa49, stronger effect = lower value 0.971 | S. cerevisiae deletion strains, locus YNL250W, strain rad50, stronger effect = lower value 0.988 | S. cerevisiae deletion strains, locus YNL271C, strain bni1, stronger effect = lower value 0.941 | S. cerevisiae deletion strains, locus YOL006C, strain TOP1, stronger effect = lower value 0.884 | S. cerevisiae deletion strains, locus YOL012C, strain htz1 1.12 | S. cerevisiae deletion strains, locus YOR001W, strain rrp6, stronger effect = lower value 0.938 | S. cerevisiae deletion strains, locus YOR061W, strain CKA2, stronger effect = lower value 0.894 | S. cerevisiae deletion strains, locus YOR070C, strain gyp1, stronger effect = lower value 0.928 | S. cerevisiae deletion strains, locus YOR080W, strain dia2, stronger effect = lower value 0.941 | S. cerevisiae deletion strains, locus YOR083W, strain WHI5, stronger effect = lower value 0.921 | S. cerevisiae deletion strains, locus YOR106W, strain vam3, stronger effect = lower value 0.94 | S. cerevisiae deletion strains, locus YOR136W, strain idh2, stronger effect = lower value 0.958 | S. cerevisiae deletion strains, locus YOR231W, strain MKK1, stronger effect = lower value 0.919 | S. cerevisiae deletion strains, locus YOR270C, strain vph1, stronger effect = lower value 0.868 | S. cerevisiae deletion strains, locus YOR290C, strain snf2, stronger effect = lower value 0.919 | S. cerevisiae deletion strains, locus YPL055C, strain LGE1, stronger effect = lower value 0.881 | S. cerevisiae deletion strains, locus YPL078C, strain atp4, stronger effect = lower value 0.893 | S. cerevisiae deletion strains, locus YPL106C, strain sse1, stronger effect = lower value 1.05 | S. cerevisiae deletion strains, locus YPL256C, strain CLN2, stronger effect = lower value 0.874 | S. cerevisiae deletion strains, locus YPR141C, strain kar3, stronger effect = lower value 0.981 | S. cerevisiae deletion strains, strain wtn01, stronger effect = lower value 0.911 | S. cerevisiae strains, strain wild type, stronger effect = lower value 0.937
